Screens (PubChem)
Methyltransferases – Primary Screen for Target Class Profiling of Small Molecule Inhibitors of Methyltransferases | purified enzyme, MTase-Glo SAH luminescence; active compounds read low | calls only at 40 µM | hit rate 3.9% among 25,000 | AID 1745853, 2022; call rule not given here
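Each enzyme was assayed with SAM and its substrate. SAH formation detected by MTase-Glo luminescence; single-point 40 uM screen[…].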
Calls only; – = inactive; + = active, no number. This is one part of a sample in which hits are shown more often than they occur.

SMILES	Methyltransferases
Cn1c(=O)c2[nH]cnc2n(C)c1=O	–
Cc1ccccc1CCNC(=O)CNC(=O)C1(C)Cn2c(cc3ccccc32)C(=O)N1C (stereo not drawn)	–
O=C(NCc1cccc(Cl)c1)c1sc(=S)n2c1[nH]c(=O)c1cc3c(cc12)OCO3	+
Cc1cc(C(=O)N2CCC(F)(c3nc(-c4ccncc4)no3)CC2)n[nH]1	–
COc1cccc(CNC(=O)c2cc3n(n2)CC(C)(C(=O)NC2CCCCC2)N(C)C3=O)c1 (stereo not drawn)	–
COc1cc(C(=O)NC2CCN(C)CC2)ccc1Nc1ncc2c(n1)N(C1CCCC1)CC(F)(F)C(=O)N2C	+
CCCN1C(=O)c2c(C(=O)Nc3ccccc3CC)ncn2CC1(C)C(=O)NC1CCCC1 (stereo not drawn)	–
COCCn1c(C)cnc1CCNC(=O)c1cc(C)nn1C	–
O=C(NCCCc1ccccc1)C1CN(C2CCCC2)C(=O)N1 (stereo not drawn)	–
CNC(=O)[C@H]1O[C@@H](n2cnc3c(NCc4ccc(N)c(I)c4)ncnc32)[C@H](O)[C@@H]1O	–
O=S(=O)(c1ccc2[nH]c3c(c2c1)CCCC3)N1CCN(C2CCCCC2)CC1	–
CC(=O)c1c(C)cccc1O[C@@H]1O[C@H](CO)[C@@H](O)[C@H](O)[C@H]1O	+
CN1C(=O)CCCCC1C(=O)NCCN1CCCCC1 (stereo not drawn)	–
CC1CCC(NC(=O)C2(C)Cc3ccccc3C(=O)N2CCc2ccc(Cl)cc2)CC1 (stereo not drawn)	–
COc1c2c(c(C)c3c1C(=O)OC3)OC1(C)CC(O)C34OC(OC)(OC3(C)C)C(O)CC4(C)C1C2 (stereo not drawn)	–
C/C(=C\C1CCC(C)C2CCC3(C)OC123)C(=O)O (stereo not drawn)	–
CCCN1C(=O)c2c(C(=O)Nc3cccc(C)c3C)ncn2CC1(C)C(=O)NC1CCCC1 (stereo not drawn)	–
Cc1ccc(Cl)cc1NC(=O)N1CCn2c(C)ccc2C1C(C)C (stereo not drawn)	–
CC(C)n1nc(-c2ccc(NC(=O)Nc3cccc(C(F)(F)F)c3)cc2)c2c(N)ncnc21	+
COc1cc(C(O)C(CO)Oc2ccc(CCCO[C@@H]3O[C@@H](C)[C@H](O)[C@@H](O)[C@H]3O)cc2OC)ccc1O (stereo partly drawn)	+
CN1CC[C@H](N(Cc2ccccc2)Cc2ccccc2)C[C@H](O)C1	–
Cc1ncoc1C(=O)N1C[C@@H](COCC2CC2)[C@H](c2ccccn2)C1	–
COc1cccc(C2c3cccn3-c3sc4c(c3CN2C(=O)Nc2ccccc2C(F)(F)F)CCCC4)c1 (stereo not drawn)	–
COCCN1CCCCCC(O)c2cc(C(=O)Nc3ccc(C)cc3)ccc21 (stereo not drawn)	–
COc1ccc(OC)c(CN2C(=O)c3cc4ccccc4n3CC2(C)C(=O)NCCC(C)C)c1 (stereo not drawn)	–
SMILES	Methyltransferases
COc1cc(/C=C/CO)ccc1O[C@@H]1O[C@H](CO)[C@@H](O)[C@H](O)[C@H]1O	–
COCCCNC(=O)c1ccc(Cn2c(=O)c3ccccc3n(Cc3ccc(C(C)C)cc3)c2=O)cc1	–
COc1cc(/C=C/C(=O)O[C@H]2[C@H](O)[C@@H](CO)O[C@@]2(CO)O[C@H]2O[C@H](COC(=O)c3ccc(O)cc3)[C@@H](O)[C@H](O)[C@H]2O)cc(OC)c1OC	–
Cc1noc2c(NCCN(C)C)cc(-c3ccccc3)nc12	–
COc1cc(/C=C2\CCCN([C@@H](C)c3ccc(F)cc3)C2=O)ccc1-n1cnc(C)c1	+
Cn1nc2n(Cc3ccccc3)c(=O)c3ccc(C(=O)NC4CCCC4)cc3n2c1=O	–
O=C(c1nc(-c2ccc(Cl)cc2Cl)c2cnccn12)N1CCOCC1	–
O=C(CCc1ccncc1)NNC(=O)N1Cc2ccccc2Oc2ccc(Cl)cc21	–
CN(C/C=C/c1ccccc1)C(=O)C1CCC(=O)N(Cc2cccc(F)c2)C1 (stereo not drawn)	–
CCOC(=O)c1cc2n(n1)CC(C)(C(=O)NC1CCCCC1)N(c1ccc(C)cc1)C2=O (stereo not drawn)	–
CN(CCCc1nccn1C)C(=O)[C@H]1CCC[C@H](O)C1	–
COc1ccccc1C(=O)N1CCC(C(=O)N2CCC(N3Cc4ccccc4C3=O)CC2)CC1	–
OC[C@H]1O[C@@H](OCCc2ccccc2)[C@H](O[C@@H]2OC[C@@H](O)[C@H](O)[C@H]2O)[C@@H](O)[C@@H]1O	+
COc1cc(/C=C/C(=O)O[C@H]2[C@H](OC(=O)/C=C/c3cc(OC)c(O)c(OC)c3)O[C@H](CO[C@@H]3O[C@H](CO)[C@@H](O)[C@H](O)[C@H]3O)[C@@H](O)[C@@H]2O)ccc1O	+
COc1ccc(C(C)NC(=O)c2c(C)sc3ccn(C)c(=O)c23)cc1 (stereo not drawn)	–
Cn1c(=O)c2ccc(C(=O)NC3CCCCC3)cc2n2c(=O)n(CC(=O)NCc3ccc(F)cc3)nc12	–
CC(C)(C)CC(=O)N1CC[C@H](NC(=O)NC2CCCCC2)[C@H]1C(=O)N[C@H](Cc1c[nH]c2ccccc12)C(N)=O	–
COc1ccccc1C(=O)N1CCC(C(=O)N2CCC(c3nc4ncccc4[nH]3)C2)CC1 (stereo not drawn)	–
COc1ccc2c(c1)C(COCc1ccc(S(C)(=O)=O)cc1)CC(C)(C)O2 (stereo not drawn)	–
CN(C)S(=O)(=O)c1ccc(Cl)c(-c2nnc(-c3ccccc3)o2)c1	–
CCOC(=O)c1cc2n(n1)CC(C)(C(=O)NCc1ccc(C)cc1)N(CCCc1ccccc1)C2=O (stereo not drawn)	–
CCOC(=O)c1cc2n(n1)CC(C)(C(=O)NC1CCCCCC1)N(CCc1cccs1)C2=O (stereo not drawn)	–
CC(=O)OC/C(=C/C(=O)O)CC[C@@H]1C(C)=CC(=O)[C@@H]2C(C)(C)CCC[C@@]12C	+
CC[C@H](/C=C/[C@@H](C)[C@H]1CC[C@H]2[C@@H]3CC=C4C[C@@H](O)CC[C@]4(C)[C@H]3CC[C@]12C)C(C)C	–
O=C(O)c1cc(N(Cc2ccc(C3CCCCC3)cc2)C(=O)c2ccc(Oc3ccccc3)cc2)ccc1O	+
SMILES	Methyltransferases
O=C1CCCN1c1ccc(CN2CC(=O)N(Cc3cccc(F)c3)c3ccccc3S2(=O)=O)cc1	–
Cc1ccc(CCC(=O)N2C[C@@H](CN3CCOCC3)[C@@H](CO)C2)cc1	–
CC1(C)CC[C@]2(C(=O)O)CC[C@]3(C)C(=CCC4[C@@]5(C)C[C@@H](O)[C@H](O)[C@@](C)(CO)C5[C@H](O)C[C@]43C)[C@@H]2C1 (stereo partly drawn)	–
COc1cc(/C=C/C(=O)OC2CC(C)=C(C(=O)O)/C2=C/CO[C@@H]2O[C@H](CO)[C@@H](O)[C@H](O)[C@H]2O)ccc1O (stereo partly drawn)	–
COc1ccc2cc3n(c2c1)CC(C)(C(=O)NCC1CCCO1)N(CCc1ccc(Cl)cc1)C3=O (stereo not drawn)	–
CCOC(=O)c1cc2n(n1)CC(C)(C(=O)NCc1ccccc1)N(Cc1cccc(Br)c1)C2=O (stereo not drawn)	–
O=C(Cc1ccc(F)cc1)N1CCC2(COc3ccncc3[S+](=O)([O-])N2)C1 (stereo not drawn)	–
CC1CCC2(C(=O)OC3OC(CO)C(O)C(O)C3O)CCC3(C)C(=CCC4C5(C)CC(O)C(O)C(C)(C(=O)O)C5CCC43C)C2C1(C)O (stereo not drawn)	–
CC[C@H](Nc1ncnc2nc[nH]c12)c1nc2cccc(F)c2c(=O)n1-c1ccccc1	–
Cc1cccc(N2CCN(C(=O)CCc3nnc4n(CC(C)C)c(=O)c5ccccc5n34)CC2)c1C	+
CCCn1c(=O)c2ccc(C(=O)NC(C)CC)cc2n2c(=O)n(CC(=O)c3ccccc3)nc12 (stereo not drawn)	–
c1ccc2c(Nc3nnc(-c4ccncc4)s3)cccc2c1	–
CNC(=O)[C@H]1O[C@@H](n2cnc3c(NCc4ccc(N)cc4)ncnc32)[C@H](O)[C@@H]1O	–
